Measured values as given in PubChem BioAssay (NCATS).
Inconclusive results are not listed. Active and inactive are the calls of the source. The call rests on the fitted dose curve; in most records, active means well fitted cell-killing curve with a large enough effect; inconclusive means small, poorly fitted or top-dose-only effect, or effect the other way; inactive means flat fitted curve, though single readings scatter.

How the values were obtained:
Experiment in all cases: Primary qHTS to identify gynecologic anti-cancer compounds using libraries of approved drugs and bioactive compounds (AID 1345084); further: nearly all actives have a fitted effect of over 55% in size
C33A = conditions: Gynecologic cancer cell panel viability, ATPlite luminescence, 48 h; series mostly up to 57.5 µM
Method in brief: (§1)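 Cells, 1,000 per well, plated 16 h, then exposed 48 h at 37 C to compounds. Viability by ATPlite luminescence after 15 min at room temperature.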

CAOV3 = conditions: Gynecologic cancer cell panel viability, ATPlite luminescence, 48 h; series mostly up to 57.5 µM
Method in brief: as §1

CASKI = conditions: Gynecologic cancer cell panel viability, ATPlite luminescence, 48 h; series mostly up to 57.5 µM
Method in brief: as §1

Es-2 = conditions: Gynecologic cancer cell panel viability, ATPlite luminescence, 48 h; series mostly up to 57.5 µM
Method in brief: as §1

HeLa = conditions: Gynecologic cancer cell panel viability, ATPlite luminescence, 48 h; series mostly up to 57.5 µM
Method in brief: as §1

Hek293T = conditions: Gynecologic cancer cell panel viability, ATPlite luminescence, 48 h, control line for the selectivity index; series mostly up to 57.5 µM
Method in brief: as §1

JEG-3 = conditions: Gynecologic cancer cell panel viability, ATPlite luminescence, 48 h; series mostly up to 57.5 µM
Method in brief: as §1

OV90 = conditions: Gynecologic cancer cell panel viability, ATPlite luminescence, 48 h; series mostly up to 57.5 µM
Method in brief: as §1

PA-1 = conditions: Gynecologic cancer cell panel viability, ATPlite luminescence, 48 h; series mostly up to 57.5 µM
Method in brief: as §1

SKOV3 = conditions: Gynecologic cancer cell panel viability, ATPlite luminescence, 48 h; series mostly up to 57.5 µM
Method in brief: as §1

Tov-21-G = conditions: Gynecologic cancer cell panel viability, ATPlite luminescence, 48 h; series mostly up to 57.5 µM
Method in brief: as §1

Tov112D = conditions: Gynecologic cancer cell panel viability, ATPlite luminescence, 48 h; series mostly up to 57.5 µM
Method in brief: as §1
On the % scale 0 is the no-effect control and ±100 the full control effect.

C[C@@H]1O[C@@H](O[C@H]2[C@@H]3C=CO[C@@H](O[C@@H]4O[C@H](CO)[C@@H](O)[C@H](O)[C@H]4O)[C@@H]3[C@@]3(CO)O[C@@H]23)[C@H](OC(=O)/C=C/c2ccc(O)c(O)c2)[C@H](O)[C@H]1O
inactive: Potency (C33A) | Potency (CAOV3) | Potency (CASKI) | Potency (Es-2) | Potency (HeLa) | Potency (Hek293T) | Potency (JEG-3) | Potency (OV90) | Potency (PA-1) | Potency (SKOV3) | Potency (Tov-21-G) | Potency (Tov112D)

COc1cc(/C=C/C(=O)O[C@H]2[C@H](O)[C@@H](CO)O[C@@]2(CO)O[C@H]2O[C@H](CO)[C@@H](O)[C@H](O)[C@H]2O)ccc1O
inactive: Potency (C33A) | Potency (CAOV3) | Potency (CASKI) | Potency (Es-2) | Potency (HeLa) | Potency (Hek293T) | Potency (JEG-3) | Potency (OV90) | Potency (PA-1) | Potency (SKOV3) | Potency (Tov-21-G) | Potency (Tov112D)

C[C@H](NC(c1cccc2[nH]c(=O)c(=O)[nH]c12)P(=O)(O)O)c1ccc(Br)cc1 (stereo partly drawn)
inactive: Potency (C33A) | Potency (CAOV3) | Potency (CASKI) | Potency (Es-2) | Potency (HeLa) | Potency (Hek293T) | Potency (JEG-3) | Potency (OV90) | Potency (PA-1) | Potency (SKOV3) | Potency (Tov-21-G) | Potency (Tov112D)

CCC(C)C(=O)O[C@H]1CCC=C2C=C[C@H](C)[C@H](CC[C@@H](O)C[C@@H](O)CC(=O)O)[C@H]21 (stereo partly drawn)
inactive: Potency (C33A) | Potency (CAOV3) | Potency (CASKI) | Potency (Es-2) | Potency (HeLa) | Potency (Hek293T) | Potency (JEG-3) | Potency (OV90) | Potency (PA-1) | Potency (SKOV3) | Potency (Tov-21-G) | Potency (Tov112D)

C=CC(C)(C)c1[nH]c2cc3c(cc2c1CC1NC(=O)C2CCCN2C1=O)C=CC(C)(C)O3 (stereo not drawn)
inactive: Potency (C33A) | Potency (CAOV3) | Potency (CASKI) | Potency (Es-2) | Potency (HeLa) | Potency (Hek293T) | Potency (JEG-3) | Potency (OV90) | Potency (PA-1) | Potency (SKOV3) | Potency (Tov-21-G) | Potency (Tov112D)

COc1ccccc1NC(=O)OCC1CCN(C(=O)OC(C)(C)C)CC1
inactive: Potency (C33A) | Potency (CAOV3) | Potency (CASKI) | Potency (Es-2) | Potency (HeLa) | Potency (Hek293T) | Potency (JEG-3) | Potency (OV90) | Potency (PA-1) | Potency (SKOV3) | Potency (Tov-21-G) | Potency (Tov112D)

CC(O)/C=C/C1(O)C(C)C(O[C@@H]2O[C@H](CO)[C@@H](O)[C@H](O)[C@H]2O)C(O)CC1(C)C (stereo partly drawn)
inactive: Potency (C33A) | Potency (CAOV3) | Potency (CASKI) | Potency (Es-2) | Potency (HeLa) | Potency (Hek293T) | Potency (JEG-3) | Potency (OV90) | Potency (PA-1) | Potency (SKOV3) | Potency (Tov-21-G) | Potency (Tov112D)

CC1(C)CC[C@]2(C(=O)O[C@@H]3O[C@H](CO)[C@@H](O)[C@H](O)[C@H]3O)CC[C@]3(C)C(=CCC4[C@@]5(C)CC[C@H](O[C@@H]6O[C@H](C(=O)O)[C@@H](O)[C@H](O[C@@H]7O[C@H](CO)[C@H](O)[C@H](O)[C@H]7O)[C@H]6O)C(C)(C)C5CC[C@]43C)C2C1 (stereo partly drawn)
inactive: activity change, negative = cytotoxicity (C33A) -1.04% [at 11.6 µM] | activity change, negative = cytotoxicity (CAOV3) 0.89% [at 11.6 µM] | activity change, negative = cytotoxicity (CASKI) -0.547% [at 11.6 µM] | activity change, negative = cytotoxicity (Es-2) -0.756% [at 11.6 µM] | activity change, negative = cytotoxicity (HeLa) -6.39% [at 11.6 µM] | activity change, negative = cytotoxicity (Hek293T) 7.67% [at 11.6 µM] | activity change, negative = cytotoxicity (JEG-3) 4.29% [at 11.6 µM] | activity change, negative = cytotoxicity (OV90) 1.32% [at 11.6 µM] | activity change, negative = cytotoxicity (PA-1) -14.7% [at 11.6 µM] | activity change, negative = cytotoxicity (SKOV3) 12.6% [at 11.6 µM] | activity change, negative = cytotoxicity (Tov-21-G) -0.142% [at 11.6 µM] | activity change, negative = cytotoxicity (Tov112D) -2.13% [at 11.6 µM]

CC(C)C(=O)OC[C@H]1O[C@H](O[C@H]2O[C@H](CO)[C@@H](O)[C@H](O)[C@H]2O)[C@H](O)[C@@H](O)[C@@H]1O
inactive: Potency (C33A) | Potency (CAOV3) | Potency (CASKI) | Potency (Es-2) | Potency (HeLa) | Potency (Hek293T) | Potency (JEG-3) | Potency (OV90) | Potency (PA-1) | Potency (SKOV3) | Potency (Tov-21-G) | Potency (Tov112D)

O=C(O)C(O[C@@H]1O[C@H](CO[C@@H]2O[C@H](CO)[C@@H](O)[C@H](O)[C@H]2O)[C@@H](O)[C@H](O)[C@H]1O)c1ccccc1 (stereo partly drawn)
inactive: Potency (C33A) | Potency (CAOV3) | Potency (CASKI) | Potency (Es-2) | Potency (HeLa) | Potency (Hek293T) | Potency (JEG-3) | Potency (OV90) | Potency (PA-1) | Potency (SKOV3) | Potency (Tov-21-G) | Potency (Tov112D)

C/C=C1\[C@H](OC2OC(COC3OC(CO)C(O)C(O)C3O)C(O)C(O)C2O)OC=C(C(=O)OC)[C@H]1CC(=O)OCCc1ccc(O)cc1 (stereo partly drawn)
inactive: Potency (C33A) | Potency (CAOV3) | Potency (CASKI) | Potency (Es-2) | Potency (HeLa) | Potency (Hek293T) | Potency (JEG-3) | Potency (OV90) | Potency (PA-1) | Potency (SKOV3) | Potency (Tov-21-G) | Potency (Tov112D)

COc1cc(O)cc(C)c1C(=O)OC1C(CO)OC(OC2C(O)C(O)C(O)C(O)C2O)C(O)C1O (stereo not drawn)
inactive: Potency (C33A) | Potency (CAOV3) | Potency (CASKI) | Potency (Es-2) | Potency (HeLa) | Potency (Hek293T) | Potency (JEG-3) | Potency (OV90) | Potency (PA-1) | Potency (SKOV3) | Potency (Tov-21-G) | Potency (Tov112D)

COc1cc(Nc2nc3ccccc3nc2NS(=O)(=O)c2ccc(NC(=O)c3ccc(OC)c(C)c3)cc2)cc(OC)c1
inactive: Potency (C33A) | Potency (CAOV3) | Potency (CASKI) | Potency (Es-2) | Potency (HeLa) | Potency (Hek293T) | Potency (JEG-3) | Potency (OV90) | Potency (PA-1) | Potency (SKOV3) | Potency (Tov-21-G) | Potency (Tov112D)

CC(C)C(NC(=O)c1ccc2ccccc2n1)C(=O)NC(CC(=O)O)C(=O)COc1c(F)cccc1F (stereo not drawn)
inactive: Potency (C33A) | Potency (CAOV3) | Potency (CASKI) | Potency (Es-2) | Potency (HeLa) | Potency (Hek293T) | Potency (JEG-3) | Potency (OV90) | Potency (PA-1) | Potency (SKOV3) | Potency (Tov-21-G) | Potency (Tov112D)
